Read-out in assay [1]: TIMP metallopeptidase inhibitor 2 (TIMP2), TIMP2 (gene 7077)
Nature of the assay: BSK_KF3CT_TIMP2: BioMAP Diversity Plus: KF3CT Assay for TIMP metallopeptidase inhibitor 2 (TIMP2) Biomarker Activity (AID 2283071). Conditions: primary human keratinocytes with fibroblasts; actives raise or lower the signal. The procedure, abridged: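 Cells: human keratinocytes co-cultured with foreskin fibroblasts. Treat with chemical, 24 h. Measure TIMP-2 by ELISA; fit curves bidirectionally vs DMSO baseline.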

Read-out in assay [2]: Transforming growth factor beta 1 (TGFb1), TGFB1 (gene 7040)
Nature of the assay: BSK_KF3CT_TGFb1: BioMAP Diversity Plus: KF3CT Assay for Transforming growth factor beta 1 (TGFb1) Biomarker Activity (AID 2283072). The settings on record: primary human keratinocytes with fibroblasts; actives raise or lower the signal. The procedure, abridged:
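Primary human skin cells (keratinocytes, foreskin fibroblasts) were co-cultured, exposed to test chemical and sampled at 24 h. TGF-b1 levels were measured by ELISA and fitted bidirectionally relative to DMSO.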

Read-out in assay [3]: C-C motif chemokine 2 (Homo sapiens) (UniProt P13500)
The assay can be described thus: BSK_KF3CT_MCP1: BioMAP Diversity Plus: KF3CT Assay for Monocyte Chemoattractant Protein 1 (MCP1/CCL2) Biomarker Activity (AID 2283073). Conditions: primary human keratinocytes with fibroblasts; actives raise or lower the signal. In outline: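 KF3CT skin co-culture (keratinocytes/foreskin fibroblasts), 24 h post-dose; MCP-1 by ELISA; gain/loss of signal fit bidirectionally vs DMSO baseline.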

Read-out in assay [4]: Matrix Metallopeptidase 9 (MMP9), MMP9 (gene 4318)
The assay can be described thus: BSK_KF3CT_MMP9: BioMAP Diversity Plus: KF3CT Assay for Matrix Metallopeptidase 9 (MMP9) Biomarker Activity (AID 2283074).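 On AC50: MMP9 protein level quantified by ELISA in the co-culture.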 The settings on record: primary human keratinocytes with fibroblasts; actives raise or lower the signal. The procedure, abridged: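 Human keratinocyte/foreskin fibroblast co-culture; compound added; 24 h; MMP-9 by ELISA; bidirectional fit vs DMSO baseline.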

Read-out in assay [5]: urokinase plasminogen activator (uPA), PLAU (gene 5328)
The assay can be described thus: BSK_KF3CT_uPA: BioMAP Diversity Plus: KF3CT Assay for urokinase plasminogen activator (uPA) Biomarker Activity (AID 2283075). Conditions: primary human keratinocytes with fibroblasts; actives raise or lower the signal. The procedure, abridged: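 ELISA readout of uPA, analyzed for signal gain or loss relative to DMSO, from a human primary keratinocyte–foreskin fibroblast co-culture measured 24 h after chemical treatment.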

Read-out in a further assay: CD40, CD40 (gene 958)
Nature of the assay: BSK_LPS_CD40: BioMAP Diversity Plus: LPS Assay for CD40 Biomarker Activity (AID 2283076). Conditions: primary human HUVEC with PBMC; actives raise or lower the signal. The procedure, abridged:
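ELISA readout of CD40 in HUVEC/PBMC co-culture (BSK_LPS system), 24 h post-dosing; bidirectional curve fit, DMSO baseline; parallel SRB total-protein staining for cytotoxicity.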

Read-out in assay [6]: E-selectin (Homo sapiens) (UniProt P16581)
Nature of the assay: BSK_LPS_Eselectin: BioMAP Diversity Plus: LPS Assay for Eselectin Biomarker Activity (AID 2283077). Conditions: primary human HUVEC with PBMC; actives raise or lower the signal. In outline: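 ELISA readout of E-selectin, 24 h post-dose, HUVEC + PBMC co-culture (LPS system). Gain or loss of signal vs DMSO baseline, bidirectional fit.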

Read-out in assay [7]: Interleukin-8 (IL8), CXCL8 (gene 3576)
Nature of the assay: BSK_LPS_IL8: BioMAP Diversity Plus: LPS Assay for Interleukin-8 (IL8) Biomarker Activity (AID 2283078). The settings on record: primary human HUVEC with PBMC; actives raise or lower the signal. The procedure, abridged: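 HUVEC + PBMC co-culture, LPS-activated; test chemicals dosed, IL-8 read by ELISA at 24 h. Bidirectional curve fit vs DMSO baseline (gain or loss of signal).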

Assay [8] is described as follows: BSK_LPS_SRB: Viability Assessment in the BioMAP Diversity Plus: LPS Assay (AID 2283079).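 Further: total protein by sulforhodamine B absorbance as a cytotoxicity measure; measured one day after compound addition; fitted in both directions against DMSO so loss or gain of signal counts.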 Conditions: primary human HUVEC with PBMC. In outline: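 HUVEC + PBMC co-culture, LPS-stimulated; compound 24 h. 10% TCA fix, 0.1% SRB stain, A560. Bidirectional fit vs DMSO.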
Read-out in assay [9]: Interleukin-1 alpha (IL1a), IL1A (gene 3552)
The assay can be described thus: BSK_LPS_IL1a: BioMAP Diversity Plus: LPS Assay for Interleukin-1 alpha (IL1a) Biomarker Activity (AID 2283080). The settings on record: primary human HUVEC with PBMC; actives raise or lower the signal. In outline:
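HUVEC/PBMC co-culture, LPS system; 24 h after dosing; IL-1a by ELISA; gain or loss of signal fitted bidirectionally vs DMSO baseline.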

The source made the active and inactive calls. How the source made its calls: active means hit-call score of the fitted dose curve at least 0.9, where 1 is the maximum; inactive means score below 0.9.

For orientation: AC50 means the concentration at which the activity in the assay is half-maximal.

Chain of E-selectin (Homo sapiens) (P16581 whole entry, looked up): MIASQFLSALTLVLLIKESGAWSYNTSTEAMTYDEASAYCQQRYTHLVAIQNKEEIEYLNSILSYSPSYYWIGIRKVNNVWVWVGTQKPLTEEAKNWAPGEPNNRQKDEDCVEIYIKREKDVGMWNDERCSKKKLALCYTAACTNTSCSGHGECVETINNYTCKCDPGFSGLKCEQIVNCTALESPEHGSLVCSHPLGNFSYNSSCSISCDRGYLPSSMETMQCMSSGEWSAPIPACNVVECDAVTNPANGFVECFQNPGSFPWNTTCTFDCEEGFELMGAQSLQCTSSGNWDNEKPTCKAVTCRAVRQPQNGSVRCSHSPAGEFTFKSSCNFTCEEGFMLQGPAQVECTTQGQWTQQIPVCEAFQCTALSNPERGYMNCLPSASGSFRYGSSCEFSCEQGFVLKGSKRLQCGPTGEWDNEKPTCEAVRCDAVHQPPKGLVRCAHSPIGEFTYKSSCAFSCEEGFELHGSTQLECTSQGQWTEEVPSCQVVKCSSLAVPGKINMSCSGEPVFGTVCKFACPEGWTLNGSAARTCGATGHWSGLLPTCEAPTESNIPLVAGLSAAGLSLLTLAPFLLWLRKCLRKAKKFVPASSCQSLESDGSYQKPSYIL

On to `CCCCC(CC)COCCC#N` (centres undefined), for which the outcome in [1] is “inactive”; in assay [2], “inactive”; in [3], “inactive”; in assay [4], “inactive”; in [5], “inactive”; in the assay with CD40, CD40 (gene 958), “inactive”. The outcome in [6], in assay [7], in [8] and in assay [9] was inactive.

As to `O=C=NC1CCC(CC2CCC(N=C=O)CC2)CC1` (centres undefined), the outcome in assay [1] is “inactive”; in assay [2], “inactive”; in assay [3], “inactive”; in assay [4], “inactive”; in the assay with CD40, CD40 (gene 958), “inactive”; in assay [6], “inactive”. Also, the result in assay [7], in assay [8] and in [9] was inactive. Besides, the AC50 in assay [5] is 0.016 µM (active).

Turning to `Nc1cc([N+](=O)[O-])ccc1Cl`, the outcome in assay [1] was “inactive”; in assay [2] it was “inactive”; in assay [3], “inactive”; in assay [4], “inactive”; in the assay with CD40, CD40 (gene 958), “inactive”; in [6], “inactive”. Besides, the result in [7], in assay [8] and in [9] was inactive.

In the case of `CC(=O)/C=C/C1=C(C)CCCC1(C)C`, the outcome was “inactive” in [1]; “inactive” in assay [2]; “inactive” in assay [3]; “inactive” in [4]; “inactive” in the assay with CD40, CD40 (gene 958); “inactive” in [6]. The result in assay [7], in assay [8] and in assay [9] was inactive.

Consider `CNC[C@H](O)c1cccc(O)c1`, for which the outcome in [1] was “inactive”; in assay [2], “inactive”; in assay [4], “inactive”; in assay [5], “inactive”; with CD40, CD40 (gene 958), “inactive”; in assay [6] it was “inactive”. The outcome in assay [7], in assay [8] and in assay [9] was inactive. For the same compound, the AC50 in assay [3] was 0.0741 µM (active).

In the case of `CCn1c2ccccc2c2cc(N)ccc21`, the AC50 in assay [1] was 1.49 µM (active); in the assay with CD40, CD40 (gene 958), 5.63 µM (active); in assay [9] it was 0.653 µM (active). Also, the result in assay [2], in [3], in assay [4], in assay [5], in [6] and in [7] was inactive. The outcome in [8] was inactive.

As to `CC1CCC(C(C)CS)CC1S` (centres undefined), the AC50 was 5.83 µM (active) in assay [1]; 7.37 µM (active) in assay [2]; 20 µM (active) in assay [3]; 24 µM (active) in [4]; 20 µM (active) with CD40, CD40 (gene 958); 34.6 µM (active) in [6]. For the same compound, the AC50 in assay [8] was 29.4 µM (active); in assay [9], 36.3 µM (active). The outcome in assay [7] was inactive.

Take `CC(C)Oc1ccccc1O`: the outcome is “inactive” in assay [1]; “inactive” in [2]; “inactive” in assay [3]; “inactive” in assay [4]; “inactive” with CD40, CD40 (gene 958); “inactive” in [6]. Besides, the result in [7], in assay [8] and in assay [9] was inactive.

Turning to `Cc1ccc(Nc2ccc(O)c3c2C(=O)c2ccccc2C3=O)cc1`, the outcome is “inactive” in [1]; “inactive” in assay [2]; “inactive” in [3]; “inactive” in assay [4]; “inactive” in assay [5]; “inactive” with CD40, CD40 (gene 958). The outcome in assay [6], in assay [7], in assay [8] and in [9] was inactive.

`CC(C)(COC(=O)c1ccccc1)COC(=O)c1ccccc1`: the result in assay [1], in assay [2], in assay [3], in assay [4], in [6] and in assay [7] was inactive. Also, in assay [9], the result was inactive. Also, the AC50 with CD40, CD40 (gene 958) was 32 µM (active); in assay [8], 31.3 µM (active).

Consider `Cc1ccc2n[nH]nc2c1`, for which the outcome in [1] was “inactive”; in assay [2], “inactive”; in assay [3], “inactive”; in assay [4] it was “inactive”; in assay [5] it was “inactive”; in the assay with CD40, CD40 (gene 958), “inactive”. For the same compound, the outcome in [6], in assay [7], in assay [8] and in assay [9] was inactive.

Consider `O=C(O)c1ccc([N+](=O)[O-])cc1`, for which the outcome in assay [1] is “inactive”; in [2], “inactive”; in assay [3], “inactive”; in assay [4] it was “inactive”; with CD40, CD40 (gene 958), “inactive”; in [6], “inactive”. Further, the outcome in assay [7], in assay [8] and in assay [9] was inactive.

Source of the values: PubChem BioAssay (EPA / NIEHS).
